Measurements as given in PubChem BioAssay (NCI).
Compounds without any hit were thinned out: in the full panel of roughly 83,000, 20% have a hit.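 48-hour exposure, single concentration, 96-well plates; percent growth endpoint where 0 means no net growth. Active: below 10.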 Values without a mark were called inactive. Calls of active or inactive are those of the source.

Legend:
Test in all cases: NCI-60 one-dose screen, 48 h (100 = growth as untreated, 0 = no growth, -100 = all killed)
Conditions in all cases: 10 µM unless noted
[1] = tested on: DU-145 prostate
[2] = tested on: K-562 leukemia
[3] = tested on: MALME-3M melanoma
[4] = tested on: MDA-MB-231 breast
[5] = tested on: RXF 393 renal
[6] = tested on: SF-268 CNS
[7] = tested on: SF-295 CNS
[8] = tested on: SF-539 CNS
[9] = tested on: UACC-257 melanoma
[10] = tested on: M14 melanoma
[11] = tested on: HCT-15 colon
[12] = tested on: HT29 colon
[13] = tested on: SNB-19 CNS
[14] = tested on: U251 CNS
[15] = tested on: PC-3 prostate
[16] = tested on: SK-MEL-5 melanoma
[17] = tested on: UACC-62 melanoma
[18] = tested on: LOX IMVI melanoma
[19] = tested on: SK-MEL-28 melanoma
[20] = tested on: SNB-75 CNS

Q: What does the source list for `Nc1nc2cc(O)ccc2n2cc3c(F)cccc3c12`?
A: growth [1]: 33.4%; growth [2]: 29.4%; growth [3]: 33.3%; growth [4]: 38.8%; growth [5]: 5.51% (active); growth [6]: 19.1%; growth [7]: 11.9%; growth [8]: 13.7%; growth [9]: 50.9%; growth [10]: 23%; growth [11]: 35.6%; growth [12]: 20.7%; growth [13]: 35.9%; growth [14]: 32.8%; growth [15]: 42.2%; growth [16]: 14.2%; growth [17]: 39%; growth [18]: 34.9%; growth [19]: 20%

Q: With `CC[C@H](Nc1ncnc2nc[nH]c12)c1nc2cccc(NCc3ccc(C(=O)NO)nc3)c2c(=O)n1-c1ccccc1` as the compound, how does the growth [1] read?
A: 67%

Q: And the growth [2]?
A: 10.5%

Q: And the growth [3]?
A: 62.3%

Q: And the growth [4]?
A: 50.6%

Q: What about the growth [5] of the same compound?
A: 27.8%

Q: What about the growth [6] of the same compound?
A: 35.9%

Q: What about the growth [7] of the same compound?
A: 80.9%

Q: And the growth [8]?
A: 10.9%

Q: What about the growth [9] of the same compound?
A: 56.3%

Q: And the growth [10]?
A: 68.5%

Q: What about the growth [11] of the same compound?
A: 97.1%

Q: And the growth [12]?
A: 66.6%

Q: And the growth [13]?
A: 26%

Q: And the growth [14]?
A: 23.6%

Q: And the growth [15]?
A: 23%

Q: What about the growth [16] of the same compound?
A: 80.2%

Q: What about the growth [17] of the same compound?
A: 20.5%

Q: What about the growth [18] of the same compound?
A: 23.1%

Q: And the growth [19]?
A: 57.6%

Q: Which results are given for `CCCCCSc1ccc2nc(NC(=O)OCCC)sc2c1`?
A: growth [1]: 43.2%; growth [2]: 19%; growth [3]: 62.5%; growth [4]: 43.3%; growth [5]: 28.8%; growth [6]: 55.2%; growth [7]: 19.9%; growth [8]: -24.7% (active); growth [9]: 63.1%; growth [10]: 23.1%; growth [11]: 26.1%; growth [12]: 15.9%; growth [20]: 13.3%; growth [13]: 40.9%; growth [15]: 27.7%; growth [16]: 17.7%; growth [17]: 31.1%; growth [18]: 38.6%; growth [19]: 70.9%

Q: With `COc1ccc2cnc(N)c(C#Cc3cc(C(=O)Nc4ccc(CN5CCN(C)CC5)c(C(F)(F)F)c4)cnc3C)c2c1` as the compound, how does the growth [1] read?
A: 64%

Q: And the growth [2]?
A: -42.8% (active)

Q: What about the growth [3] of the same compound?
A: -66.4% (active)

Q: What about the growth [4] of the same compound?
A: 9.87% (active)

Q: And the growth [5]?
A: -12.9% (active)

Q: And the growth [6]?
A: 62.5%

Q: What about the growth [7] of the same compound?
A: 78.9%

Q: And the growth [8]?
A: 31.3%

Q: What about the growth [9] of the same compound?
A: 33.1%

Q: And the growth [10]?
A: 7.97% (active)

Q: What about the growth [11] of the same compound?
A: 43.5%

Q: What about the growth [12] of the same compound?
A: 13.2%

Q: What about the growth [20] of the same compound?
A: -1.84% (active)

Q: What about the growth [13] of the same compound?
A: 80.5%

Q: And the growth [15]?
A: 16%

Q: And the growth [16]?
A: 34.6%

Q: And the growth [17]?
A: 26.3%

Q: What about the growth [18] of the same compound?
A: 12%

Q: What about the growth [19] of the same compound?
A: -72.5% (active)

Q: How did the growth [1] turn out when `CCN(CC)c1ccc2nc3ccc(N=Nc4ccc(O)cc4)cc3[n+](-c3ccccc3)c2c1` was run?
A: 82.1%

Q: And the growth [2]?
A: 18.2%

Q: And the growth [3]?
A: 35.4%

Q: And the growth [4]?
A: 20.9%

Q: And the growth [5]?
A: 30.6%

Q: And the growth [6]?
A: 81%

Q: And the growth [7]?
A: 66.8%

Q: And the growth [8]?
A: 89.5%

Q: What about the growth [9] of the same compound?
A: -1.57% (active)

Q: And the growth [10]?
A: 61.3%

Q: And the growth [11]?
A: 65.6%

Q: And the growth [12]?
A: 28.9%

Q: And the growth [13]?
A: 73.3%

Q: And the growth [14]?
A: 44.1%

Q: And the growth [15]?
A: 48.3%

Q: What about the growth [16] of the same compound?
A: 46.3%

Q: What about the growth [17] of the same compound?
A: 59.3%

Q: And the growth [18]?
A: 36.5%

Q: And the growth [19]?
A: 52.2%

Q: Which growth [1] does the source give for `COC(=O)c1cc(O)c2cc3c(cc2c1-c1cc(OC)c(OC)c(OC)c1)OCO3` here?
A: 40.6%

Q: What about the growth [2] of the same compound?
A: 15.4%

Q: And the growth [3]?
A: 48.3%

Q: And the growth [4]?
A: 40.2%

Q: And the growth [5]?
A: -31.3% (active)

Q: What about the growth [6] of the same compound?
A: 47.8%

Q: And the growth [7]?
A: 26.3%

Q: What about the growth [8] of the same compound?
A: 13.3%

Q: And the growth [9]?
A: 60.1%

Q: What about the growth [10] of the same compound?
A: 19%

Q: What about the growth [11] of the same compound?
A: 23.6%

Q: And the growth [12]?
A: -9.35% (active)

Q: What about the growth [13] of the same compound?
A: 36.9%

Q: What about the growth [14] of the same compound?
A: 42.3%

Q: And the growth [16]?
A: 3.09% (active)

Q: And the growth [17]?
A: 44.2%

Q: What about the growth [18] of the same compound?
A: 29.7%

Q: And the growth [19]?
A: 51.5%

Q: What does the source list for `C/C(CCC(=O)O)=N/Nc1ccc([N+](=O)[O-])cc1`?
A: growth [1]: 82.2%; growth [2]: 22.3%; growth [3]: 111%; growth [4]: 51.4%; growth [5]: 99.4%; growth [6]: 72.3%; growth [7]: 2% (active); growth [8]: 12.7%; growth [9]: 90.3%; growth [10]: 24.3%; growth [12]: 86.1%; growth [20]: 101%; growth [13]: 94.4%; growth [14]: 75.7%; growth [15]: 65.1%; growth [16]: 46.3%; growth [17]: 23%; growth [18]: 23.9%; growth [19]: 104%

Q: For `CC(=O)Nc1ccc(C(=O)/C=C/c2ccc(N(C)C)cc2)cc1`, which growth [1] is on record?
A: 98.2%

Q: And the growth [2]?
A: 98.2%

Q: What about the growth [3] of the same compound?
A: 88.9%

Q: And the growth [4]?
A: 104%

Q: And the growth [5]?
A: 99.1%

Q: And the growth [6]?
A: 93.7%

Q: What about the growth [7] of the same compound?
A: 99%

Q: And the growth [8]?
A: 106%

Q: And the growth [9]?
A: 95.5%

Q: And the growth [10]?
A: 99.4%

Q: What about the growth [12] of the same compound?
A: 91.3%

Q: What about the growth [20] of the same compound?
A: 99.7%

Q: And the growth [13]?
A: 109%

Q: What about the growth [14] of the same compound?
A: 93.9%

Q: And the growth [15]?
A: 94.6%

Q: What about the growth [16] of the same compound?
A: 98.7%

Q: What about the growth [17] of the same compound?
A: 102%

Q: And the growth [18]?
A: 96.1%

Q: And the growth [19]?
A: 108%
